Compound activity as filed in PubChem BioAssay.
Rows were chosen to be rich in hits. Some 4.2% of all compounds tested hit in one or more screens of this group.
GDH-TPI counter – GDH-TPI coupled enzyme inhibition counter-screen; GDH-TPI coupled enzyme counterscreen, NADH absorbance; inhibition, % at 4.8 µM; hit rate 1.2% among 360,000; AID 588335; in the data active = inhibition above about 30%
PrPC surface inh – reduces human prion protein on the cell surface; hit rate 0.43% among 370,000; P04156; inhibition, % at 13.8 µM; cell surface PrPC, TR-FRET read-out; in the data active = inhibition above about 24%
RecA splice inh – blocks M. tuberculosis RecA intein splicing | cell-free RecA intein splicing, fluorescence | inhibition, % (no concentration beside the values) | hit rate 0.75% among 290,000; in the data active = inhibition above about 30%
BJeLR viability – kills HRASV12-expressing BJeLR cells; BJeLR (HRASV12) viability, CellTiter-Glo ATP luminescence, 48 h; inhibition, % (test concentration not listed); AID 1554; hit rate 0.17% among 300,000; in the data active = inhibition above about 50%
Mtb FBA inh – inhibits M. tuberculosis FBA enzyme | hit rate 2.3% among 360,000 | P9WQA3 | AID 588726 | inhibition, % at 1 µM | purified M. tuberculosis FBA, fluorescence read-out; in the data active = inhibition above about 27%
Target sequence (P9WQA3 whole entry, looked up): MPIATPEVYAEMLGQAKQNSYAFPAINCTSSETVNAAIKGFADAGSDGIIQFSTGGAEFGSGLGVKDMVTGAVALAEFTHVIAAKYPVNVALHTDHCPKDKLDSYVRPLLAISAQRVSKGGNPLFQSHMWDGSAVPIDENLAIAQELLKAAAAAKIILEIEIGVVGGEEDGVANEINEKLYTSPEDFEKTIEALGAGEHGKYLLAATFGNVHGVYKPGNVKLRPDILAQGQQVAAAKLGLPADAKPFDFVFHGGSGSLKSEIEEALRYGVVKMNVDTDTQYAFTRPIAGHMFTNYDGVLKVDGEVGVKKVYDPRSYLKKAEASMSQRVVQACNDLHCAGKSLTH
Of the large screens only hits and unclear results are named; the others gave an inactive call.

COC(=O)[C@@H]1N=C(c2ccc(OC)cc2)O[C@]12C(=O)N(Cc1cn(-c3ccccc3)nn1)c1cccc(Cl)c12	none (no result: GDH-TPI counter, RecA splice inh, BJeLR viability, Mtb FBA inh)
COc1ccc(N2C(=O)c3ccccc3NC2c2cccnc2)cc1 (centres undefined)	none
Cc1nnc(SCC(=O)Nc2nsc(-c3ccccc3)n2)s1	none
Cc1cc(=O)oc2c3c(cc(OCC(=O)NCC(=O)N[C@H](C(=O)O)C(C)C)c12)OC(C)(C)CC3	Mtb FBA inh active
CCOC(=O)CC[C@@H]1CC[C@]2(CCCN(S(=O)(=O)C3CCCCC3)C2)O1	none (no result: GDH-TPI counter, RecA splice inh, BJeLR viability, Mtb FBA inh)
COC(=O)c1ccccc1Nc1ccccc1	none (no result: RecA splice inh)
CCCCc1c(-c2ccccc2OC)ncn1Cc1ccc(Cl)cc1Cl	none (no result: GDH-TPI counter, RecA splice inh, BJeLR viability, Mtb FBA inh)
COC(=O)[C@]12C[C@H](CC(=O)NCCCCc3ccccc3)C(=O)N(CCc3ccc(OC)c(OC)c3)C1=C[C@H](C(C)C)O[C@@H]2C1CC1	none (no result: GDH-TPI counter, RecA splice inh, BJeLR viability, Mtb FBA inh)
Cn1c(C(=O)NCCN2CCOCC2)cc2c(=O)n3ccccc3nc21	Mtb FBA inh active
CC(c1nccs1)N(C)c1nc2nonc2nc1NC1CC1 (centres undefined)	GDH-TPI counter 32.9
O=C(N/N=C/c1c[nH]c2ccc(Br)cc12)c1ccn(Cc2ccc(Cl)cc2Cl)n1	none
O=C(N/N=C/c1cc([N+](=O)[O-])cc([N+](=O)[O-])c1O)/C(=C\c1cccs1)NC(=O)c1ccccc1	GDH-TPI counter 37
O=C(NCCN1CCOCC1)c1ccc(-c2ccccc2)cc1	none (no result: PrPC surface inh)
O=C(Nc1ccc2oc(-c3cccnc3)nc2c1)c1cccnc1	none (no result: RecA splice inh)
C/C(=N\NC(=O)c1ccc(N/N=C(\C)c2ccncc2)cc1)c1ccncc1	GDH-TPI counter 31
Cc1no[n+]([O-])c1COc1ccc(/C=C2\NC(=S)NC2=O)cc1	GDH-TPI counter 39.2
Cc1ccc(/C=N/Nc2nc(Cl)c(Cl)cc2Cl)s1	GDH-TPI counter 31
CCn1cc(/C=C(\NC(=O)c2ccccc2F)C(=O)N2CCCC2)c2ccccc21	GDH-TPI counter 32 (no result: PrPC surface inh)
Cc1nc2nc(N)nc(OCc3ccccc3)c2nc1C	Mtb FBA inh 161.2
CCN(CC)C(=O)CSc1nnc2c3ccccc3n(C)c2n1	none
Cn1c(O)c(/C=N/N2CCOCC2)c(=O)n(-c2ccccc2)c1=S	GDH-TPI counter 35
CN(C)c1ccc(/C=N/N2CCN(c3ccccn3)CC2)cc1	GDH-TPI counter 39
Cc1ccc(C(=O)N/C(=C\c2cccs2)c2nc3ccccc3[nH]2)cc1	GDH-TPI counter 44
CCC(C)C(NS(=O)(=O)c1ccc(C)cc1)C(=O)Oc1ccc2c3c(c(=O)oc2c1)CCC3 (centres undefined)	Mtb FBA inh 37
COC(=O)C1(C)Cc2cc(OC(C)=O)c(OC(C)=O)cc2N1 (centres undefined)	RecA splice inh 61 (no result: GDH-TPI counter, PrPC surface inh, Mtb FBA inh)
Cc1c(C(=O)O)sc2nc(-c3cccs3)cc(C(F)(F)F)c12	Mtb FBA inh 32
COc1cc(/C=N/NC(=O)c2ccc([N+](=O)[O-])cc2Cl)cc(Br)c1O	GDH-TPI counter 42
CC(C)(C)C(=O)N1N=C(c2ccc(NS(C)(=O)=O)cc2)CC1c1cccs1 (centres undefined)	Mtb FBA inh 112
COc1cc(OC)cc(C(=O)NCC2CCCO2)c1 (centres undefined)	none
CCOC(=O)Nc1ccc2c(C)cc(=O)oc2c1	Mtb FBA inh 199
CCCCCn1nnnc1C1(C)CN(S(C)(=O)=O)CC(=O)N1Cc1ccco1 (centres undefined)	none (no result: GDH-TPI counter, RecA splice inh, BJeLR viability, Mtb FBA inh)
CCS(=O)(=O)Nc1ccc2c(c1)C(=O)N(C)[C@@H]1CC[C@H](CC(=O)NCCCN3CCOCC3)O[C@H]1CO2	none (no result: GDH-TPI counter, RecA splice inh, BJeLR viability, Mtb FBA inh)
COc1ccc2c(Cn3cnc4cc([N+](=O)[O-])ccc4c3=O)cc(=O)oc2c1	GDH-TPI counter 31 (no result: PrPC surface inh)
Oc1ccc(C=NN=Cc2ccco2)c(O)c1	GDH-TPI counter 40.5 (no result: RecA splice inh, BJeLR viability)
Nc1nc2ccccc2n1/N=C/c1ccc2c(c1)OCO2	GDH-TPI counter 49
Cc1c(/C=N/NC(=O)c2cc(Br)ccc2O)c(=O)n(C)c(=O)n1C	GDH-TPI counter 30.9
COc1ccc(/C=C(/C#N)C(=O)Nc2ccccc2C)cc1C(=O)O	none
Cc1c[nH]c2cccc(-c3ccc(OCc4ccccc4)cc3)c12	none (no result: GDH-TPI counter, RecA splice inh, BJeLR viability, Mtb FBA inh)
CCOc1ccc(-n2c(SCC(=O)Nc3ccc(S(=O)(=O)Nc4cc(C)nc(C)n4)cc3)nnc2-c2ccc(OC)cc2)cc1	none (no result: GDH-TPI counter, RecA splice inh, BJeLR viability, Mtb FBA inh)
CN(C(=O)[C@@H](C1CC1)[C@@H](O)c1ccc(Cl)cc1)c1ccccc1	none (no result: GDH-TPI counter, RecA splice inh, BJeLR viability, Mtb FBA inh)
CC(C)=C1C2CCC1C(C(=O)Nc1sc(C)c(-c3ccc(C(C)C)cc3)c1C(N)=O)C2C(=O)O (centres undefined)	none
COCCNC(=S)N(CCCO)Cc1cc2cc3c(cc2[nH]c1=O)OCO3	none (no result: RecA splice inh, BJeLR viability)
COc1ccc(C(=O)OCC(=O)N2CCCC2=O)c(OC)c1	none
O=[N+]([O-])c1cccc(OCCCN2CCC(C(O)(c3ccccc3)c3ccccc3)CC2)c1	none (no result: GDH-TPI counter, RecA splice inh, BJeLR viability, Mtb FBA inh)
O=[N+]([O-])c1cc([N+](=O)[O-])c(N2CCCCCC2)cc1NCCO	GDH-TPI counter 34
Cc1cccn2c(=O)c3cc(C(=O)NCC4CCCO4)c(=N)n(CC4CCCO4)c3nc12 (centres undefined)	Mtb FBA inh active (no result: RecA splice inh)
CCCc1[nH]nc2c1C(c1ccc(OCCN3CCOCC3)c(OC)c1)C(C#N)=C(N)O2 (centres undefined)	RecA splice inh 32
CCCCCNc1nc2ccccc2nc1NS(=O)(=O)c1cccs1	GDH-TPI counter 31
N/C(=N\N=C\c1cccs1)SC1CC(=O)N(c2ccc(Br)cc2)C1=O (centres undefined)	GDH-TPI counter 31.6
Cc1c(C)n(Cc2ccccc2)c2ncnc(NCCCO)c12	none
CC(=O)N1N=C(c2cccc(NS(C)(=O)=O)c2)CC1c1cccs1 (centres undefined)	GDH-TPI counter 65
O=C(c1cccc(Cl)c1)N1CCN(c2ccc(N3CCOCC3)nn2)CC1	none
CCOc1ccccc1-c1nc2c(C(C)(C)C)nn(C)c2c(=O)[nH]1	none (no result: GDH-TPI counter, PrPC surface inh, Mtb FBA inh)
Cc1nn(-c2nc3ccccc3[nH]2)c(=O)c2ccccc12	BJeLR viability 89.6 (no result: RecA splice inh)
CCC(C)(C)NC(=O)C(c1ccc(OC)cc1)N(C(=O)CCC(=O)Nc1cc(C)on1)c1cccc(F)c1 (centres undefined)	Mtb FBA inh 117.4
CCN1CCN(CC(O)COc2ccc(C)c(C)c2)CC1 (centres undefined)	none
CCCc1[nH]nc2c1C(c1ccccc1OCC)C(C#N)=C(N)O2 (centres undefined)	RecA splice inh 67
CC(=O)Nc1ccc(S(=O)(=O)N=S(C)C)cc1	none
COc1cc2c(C#N)c(N3CCOCC3)nc(N)c2c(N)n1	Mtb FBA inh 32
CS(=O)(=O)N[C@@H]1C[C@@H]2O[C@H](CO)CC[C@@H]2O[C@@H]1CCc1ccc(/C=C/c2ccccc2)cc1	none (no result: GDH-TPI counter, RecA splice inh, BJeLR viability, Mtb FBA inh)
COC(=O)[C@]1(C#N)CC(=O)N(Cc2ccc(Cl)cc2)[C@@H]1c1ccccc1	none (no result: GDH-TPI counter, RecA splice inh, BJeLR viability, Mtb FBA inh)
